In PubChem BioAssay (NCI):
This is part of a sample that, as a whole, favours compounds with a hit. Of some 79,000 tested, about 15% had one in any assay. Unmarked numbers belong to inactive results. The source made the active and inactive calls. No stated cut-off is given here; in the data, active means growth inhibition above about 70%; inactive means the rest.

What was measured:
[1] = NCI Yeast Anticancer Drug Screen. Data for the wt1 strain (AID 149);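 further: 0% = growth of vehicle-treated wt1 cultures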; settings: S. cerevisiae wt1 strain (SPY 50644) growth inhibition, hits give high values
In short: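 wt1 yeast, compound-treated; % growth inhibition vs vehicle control.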

[2] = NCI Yeast Anticancer Drug Screen. Data for the rad50EPP+ strain (AID 151);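 further: 0% = growth of vehicle-treated control cultures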; settings: S. cerevisiae rad50 mutant strain, hits give high values
In short: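 Read-out is yeast growth inhibition relative to vehicle; cells used were the rad50EPP+ strain.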

[3] = NCI Yeast Anticancer Drug Screen. Data for the mgt1 strain (AID 153); settings: S. cerevisiae mgt1 mutant growth inhibition, hits give high values
In short: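 Measured: inhibition of mgt1 yeast growth by compound, normalized to vehicle-treated cultures.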

[4] = NCI Yeast Anticancer Drug Screen. Data for the rad50 strain (AID 155);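 further: 0% = growth of vehicle-only cultures of the same strain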; settings: S. cerevisiae rad50 strain growth inhibition, hits give high values
In short: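 Genetically altered yeast (DNA repair pathway); compound treatment; growth inhibition vs vehicle ctrl.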

[5] = NCI Yeast Anticancer Drug Screen. Data for the mec2-1 strain (AID 157); settings: S. cerevisiae mec2-1 strain, hits give high values
In short: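 Using mec2-1 yeast: add compound, measure growth, express inhibition versus vehicle-treated cultures.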

[6] = NCI Yeast Anticancer Drug Screen. Data for the rad14 strain (AID 159);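 further: 0% = growth of vehicle-treated control cultures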; settings: S. cerevisiae rad14 strain growth inhibition, hits give high values
In short: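 Test compounds were applied to a repair-deficient yeast strain. Its growth was then compared with that of cultures given vehicle alone, and inhibition was expressed relative to those controls.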

[7] = NCI Yeast Anticancer Drug Screen. Data for the sgs1 mgt1 strain (AID 161);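 further: 0% = growth of cultures given vehicle only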; settings: S. cerevisiae sgs1 mgt1 strain, hits give high values
In short: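 Growth of a repair-deficient yeast mutant was monitored after compound treatment and expressed as inhibition relative to vehicle-treated cultures.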

[8] = NCI Yeast Anticancer Drug Screen. Data for the cln2 rad14 strain (AID 165);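 further: 0% = growth equal to vehicle treated cultures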; settings: S. cerevisiae cln2 rad14 strain, hits give high values
In short: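 Yeast strain cln2 rad14, bearing defects in cell cycle control and DNA repair, serves as the test system; values reflect growth inhibition compared with vehicle.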

[9] = NCI Yeast Anticancer Drug Screen. Data for the bub3 strain (AID 167); settings: S. cerevisiae bub3 mutant strain, hits give high values
In short: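 Yeast carrying a defined mutation is treated with each compound, and growth is compared with that of vehicle-exposed cells to give inhibition.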

[10] = NCI Yeast Anticancer Drug Screen. Data for the wt2 strain (AID 169);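 further: 0% = growth of vehicle-treated yeast cultures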; settings: S. cerevisiae wt2 strain growth inhibition, hits give high values
In short: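 Treated yeast vs. vehicle-treated yeast: growth inhibition determined.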

[11] = NCI Yeast Anticancer Drug Screen. Data for the mlh1 strain (AID 171);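 further: 0% = growth of vehicle-treated control cultures of the same strain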; settings: S. cerevisiae mlh1 strain growth inhibition, hits give high values
In short: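 A yeast strain with a defined genetic lesion serves as the test organism. Cultures receive compound or vehicle, and growth is measured.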

[12] = NCI Yeast Anticancer Drug Screen. Data for the mlh1 rad18 strain (AID 175); settings: S. cerevisiae mlh1 rad18 strain growth inhibition, hits give high values
In short: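 Steps: expose repair-defective yeast to compound; measure growth; express inhibition against vehicle-treated controls.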

[13] = NCI Yeast Anticancer Drug Screen. Data for the CLN2oe strain (AID 163);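 further: 0% = growth of vehicle-only control cultures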; settings: S. cerevisiae CLN2oe strain, hits give high values
In short: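 Whole-cell yeast growth assay. A strain engineered for altered cell-cycle control received compound, and inhibition relative to vehicle-treated cultures was recorded.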

[14] = NCI Yeast Anticancer Drug Screen. Data for the sgs1 strain (AID 173);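 further: 0% = growth of vehicle-only control cultures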; settings: S. cerevisiae sgs1 mutant, hits give high values
In short: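 A genetically defined yeast mutant is incubated with the test compound, and its growth is compared to that of the same strain given vehicle.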

[15] = NCI Yeast Anticancer Drug Screen. Data for the rad18 strain (AID 177); settings: S. cerevisiae rad18 mutant growth inhibition, hits give high values
In short: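 Measured value is growth inhibition of a yeast strain bearing a DNA repair alteration, referenced to vehicle-treated cells.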

[16] = at 5.0 µM (retest, dose inferred, filed as 0.5)
[17] = at 50.0 µM (retest, dose inferred, filed as 5.0)

Molecule `CCOC(=O)C(Cc1c2ccccc2cc2ccccc12)(NC(C)=O)C(=O)OCC` has a growth inhibition ([1]; at 1.2 µM) of -1%, a growth inhibition ([1]; at 3.7 µM) of 0% and a growth inhibition ([1]; at 11.0 µM) of -2%. It also gave a growth inhibition ([1]; at 33.0 µM) of -3%, a growth inhibition ([1]; at 100.0 µM) of -2% and a growth inhibition ([2]; at 1.2 µM) of 0%. For the same molecule, the growth inhibition ([2]; at 3.7 µM) was 0%, the growth inhibition ([2]; at 11.0 µM) was 6% and the growth inhibition ([2]; at 33.0 µM) was 12%. It also gave a growth inhibition ([2]; at 100.0 µM) of 10%, a growth inhibition ([3]; at 1.2 µM) of -3% and a growth inhibition ([3]; at 3.7 µM) of -2%. The growth inhibition ([3]; at 11.0 µM) was -3%, the growth inhibition ([3]; at 33.0 µM) was -18% and the growth inhibition ([3]; at 100.0 µM) was -4%. The growth inhibition ([4]; at 1.2 µM) was -6%, the growth inhibition ([4]; at 3.7 µM) was -16% and the growth inhibition [4, 16] was -8%. The growth inhibition ([4]; at 11.0 µM) was -22%, the growth inhibition ([4]; at 33.0 µM) was -4% and the growth inhibition [4, 17] was 11%. For the same molecule, the growth inhibition ([4]; at 50.0 µM) was 90.2% (active), the growth inhibition ([4]; at 100.0 µM) was -2% and the growth inhibition ([5]; at 1.2 µM) was 0%. For the same molecule, the growth inhibition ([5]; at 3.7 µM) was 0%, the growth inhibition [5, 16] was -6% and the growth inhibition ([5]; at 11.0 µM) was -1%. For the same molecule, the growth inhibition ([5]; at 33.0 µM) was 1%, the growth inhibition [5, 17] was 27% and the growth inhibition ([5]; at 50.0 µM) was 75.5% (active). The growth inhibition ([5]; at 100.0 µM) was -1%, the growth inhibition ([6]; at 1.2 µM) was -3% and the growth inhibition ([6]; at 3.7 µM) was -5%. It also gave a growth inhibition ([6]; at 11.0 µM) of -3%, a growth inhibition ([6]; at 33.0 µM) of -5% and a growth inhibition ([6]; at 100.0 µM) of -1%. The growth inhibition [7, 16] was -7%, the growth inhibition [7, 17] was 19% and the growth inhibition ([7]; at 50.0 µM) was 86% (active). For the same molecule, the growth inhibition [8, 16] was 5%, the growth inhibition [8, 17] was 41% and the growth inhibition ([8]; at 50.0 µM) was 61.3%. It also gave a growth inhibition ([9]; at 1.2 µM) of -2%, a growth inhibition ([9]; at 3.7 µM) of 1% and a growth inhibition [9, 16] of 8%. It also gave a growth inhibition ([9]; at 11.0 µM) of -1%, a growth inhibition ([9]; at 33.0 µM) of 0% and a growth inhibition [9, 17] of 67%. The growth inhibition ([9]; at 50.0 µM) was 88.8% (active), the growth inhibition ([9]; at 100.0 µM) was 2% and the growth inhibition ([10]; at 1.2 µM) was -2%. The growth inhibition ([10]; at 3.7 µM) was -3%, the growth inhibition ([10]; at 11.0 µM) was -4% and the growth inhibition ([10]; at 33.0 µM) was -2%. For the same molecule, the growth inhibition ([10]; at 100.0 µM) was -2%, the growth inhibition ([11]; at 1.2 µM) was 0% and the growth inhibition ([11]; at 3.7 µM) was 0%. The growth inhibition ([11]; at 11.0 µM) was -3%, the growth inhibition ([11]; at 33.0 µM) was -2% and the growth inhibition ([11]; at 100.0 µM) was 0%. The growth inhibition [12, 16] was -11%, the growth inhibition [12, 17] was 35% and the growth inhibition ([12]; at 50.0 µM) was 86.9% (active).
In the case of `Nc1cc2c(cc1N)-c1ccccc1C2=O`, the growth inhibition ([1]; at 1.2 µM) is reported as -2%, the growth inhibition ([1]; at 3.7 µM) is reported as -3% and the growth inhibition ([1]; at 11.0 µM) is reported as -4%. It also gave a growth inhibition ([1]; at 33.0 µM) of 3%, a growth inhibition ([1]; at 100.0 µM) of 36% and a growth inhibition ([2]; at 1.2 µM) of 1%. The growth inhibition ([2]; at 3.7 µM) was 9%, the growth inhibition ([2]; at 11.0 µM) was 18% and the growth inhibition ([2]; at 33.0 µM) was 31%. The growth inhibition ([2]; at 100.0 µM) was 70% (active), the growth inhibition ([3]; at 1.2 µM) was -3% and the growth inhibition ([3]; at 3.7 µM) was -2%. The growth inhibition ([3]; at 11.0 µM) was -2%, the growth inhibition ([3]; at 33.0 µM) was 1% and the growth inhibition ([3]; at 100.0 µM) was 95% (active). It also gave a growth inhibition ([4]; at 1.2 µM) of 0%, a growth inhibition ([4]; at 3.7 µM) of -57% and a growth inhibition [4, 16] of 4%. The growth inhibition ([4]; at 11.0 µM) was 19%, the growth inhibition ([4]; at 33.0 µM) was 37% and the growth inhibition [4, 17] was 67%. For the same molecule, the growth inhibition ([4]; at 50.0 µM) was 71.4% (active), the growth inhibition ([4]; at 100.0 µM) was 92% (active) and the growth inhibition ([5]; at 1.2 µM) was -2%. It also gave a growth inhibition ([5]; at 3.7 µM) of -4%, a growth inhibition [5, 16] of 0% and a growth inhibition ([5]; at 11.0 µM) of -1%. It also gave a growth inhibition ([5]; at 33.0 µM) of 9%, a growth inhibition [5, 17] of 23% and a growth inhibition ([5]; at 50.0 µM) of 39%. For the same molecule, the growth inhibition ([5]; at 100.0 µM) was 70% (active), the growth inhibition ([6]; at 1.2 µM) was -1% and the growth inhibition ([6]; at 3.7 µM) was 3%. The growth inhibition ([6]; at 11.0 µM) was 8%, the growth inhibition ([6]; at 33.0 µM) was 26% and the growth inhibition ([6]; at 100.0 µM) was 97% (active). The growth inhibition [7, 16] was -8%, the growth inhibition [7, 17] was 17% and the growth inhibition ([7]; at 50.0 µM) was -11.9%. It also gave a growth inhibition ([13]; at 1.2 µM) of -3%, a growth inhibition ([13]; at 3.7 µM) of 0% and a growth inhibition ([13]; at 11.0 µM) of 2%. The growth inhibition ([13]; at 33.0 µM) was 2%, the growth inhibition ([13]; at 100.0 µM) was 13% and the growth inhibition [8, 16] was -10%. It also gave a growth inhibition [8, 17] of 15%, a growth inhibition ([8]; at 50.0 µM) of -0.1% and a growth inhibition ([9]; at 1.2 µM) of -2%. For the same molecule, the growth inhibition ([9]; at 3.7 µM) was 1%, the growth inhibition [9, 16] was 0% and the growth inhibition ([9]; at 11.0 µM) was 0%. For the same molecule, the growth inhibition ([9]; at 33.0 µM) was 4%, the growth inhibition [9, 17] was 49% and the growth inhibition ([9]; at 50.0 µM) was 45.1%. It also gave a growth inhibition ([9]; at 100.0 µM) of 65%, a growth inhibition ([10]; at 1.2 µM) of -3% and a growth inhibition ([10]; at 3.7 µM) of 6%. The growth inhibition ([10]; at 11.0 µM) was -2%, the growth inhibition ([10]; at 33.0 µM) was 1% and the growth inhibition ([10]; at 100.0 µM) was 41%. It also gave a growth inhibition ([11]; at 1.2 µM) of -1%, a growth inhibition ([11]; at 3.7 µM) of -2% and a growth inhibition ([11]; at 11.0 µM) of -2%. The growth inhibition ([11]; at 33.0 µM) was 2%, the growth inhibition ([11]; at 100.0 µM) was 86% (active) and the growth inhibition ([14]; at 1.2 µM) was -3%. It also gave a growth inhibition ([14]; at 3.7 µM) of -3%, a growth inhibition ([14]; at 11.0 µM) of -1% and a growth inhibition ([14]; at 33.0 µM) of 6%. The growth inhibition ([14]; at 100.0 µM) was 74% (active), the growth inhibition [12, 16] was 0% and the growth inhibition [12, 17] was 57%. For the same molecule, the growth inhibition ([12]; at 50.0 µM) was 68.7%, the growth inhibition ([15]; at 1.2 µM) was -3% and the growth inhibition ([15]; at 3.7 µM) was 1%. The growth inhibition ([15]; at 11.0 µM) was 5%, the growth inhibition ([15]; at 33.0 µM) was 21% and the growth inhibition ([15]; at 100.0 µM) was 93% (active).
